Results from PubChem BioAssay (NCI).
The panel holds about 83,000 compounds, 20% with a hit somewhere; the sample as a whole holds those more often.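 Activity criterion: percent growth below 10, measured after cells in 96-well plates were exposed to a single compound concentration for 48 hours.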 A number with no mark means an inactive call. Activity calls are given as the source filed them.

Tested on: MALME-3M melanoma
Experiment: NCI-60 one-dose screen, 48 h (100 = growth as untreated, 0 = no growth, -100 = all killed)
Conditions: 10 µM unless noted

How did the growth turn out when O=C(CSc1nnnn1-c1ccccc1)Nc1ccc(Oc2ccccc2)cc1 was run?
Its growth is 133%.

For COc1cc(/C=C/C(=O)c2cccc(-n3cc(-c4ccc(Cl)cc4)[nH]c3=O)c2)ccc1O, which growth is on record?
The growth was 87.8%.

Oc1c(CN2CCC(N3CCOCC3)CC2)cc(Cc2cc(CN3CCC(N4CCOCC4)CC3)c(O)c3ncccc23)c2cccnc12 was tested. Which growth did it give?
The growth was 56.1%.

c1ccc2cc(Cn3cc(CSc4nc5ccccc5s4)nn3)ccc2c1 was tested. Which growth did it give?
The growth was 97.7%.

How did the growth turn out when CN(C)Cc1cc(C(C)(C)C)cc(Br)c1O was run?
The growth was 122%.

For CCN(CC)CCOc1ccc(/C(=C(\C)Cc2ccc(OC)cc2)c2ccc(OC(=O)NCc3ccccc3)cc2)cc1, which growth is on record?
The growth was 26.1%.

With C=C1C(=O)O[C@H]2[C@H]1CC/C(COC(=O)NCc1ccc(Cn3c(=O)sn(-c4ccc(I)cc4)c3=O)cc1)=C\CC[C@@]1(C)O[C@@H]21 as the molecule, how does the growth read?
The growth was 82.3%.

For O=c1oc2ccccc2cc1-c1nn(-c2ccccc2)cc1-c1nn[nH]n1, which growth is on record?
The growth was 90%.

For O=c1oc2c(cc1-c1ccccc1)c(=O)[nH]c1ccccc12, which growth is on record?
The growth was 95.7%.

For CC1=C(Cl)C(=O)c2cc(C)ccc2C1=O, which growth is on record?
Its growth is 114%.

Tested on: MDA-MB-231 breast
Experiment: as above
Conditions: 10 µM unless noted

O=c1oc2c(cnc3ccccc32)cc1-c1cccc(Cl)c1 was tested. Which growth did it give?
Its growth is 97.6%.

How did the growth turn out when CCOC(=O)c1c(C)nc2c(c1N)C(=O)C(=O)N2Cc1ccc(OC)cc1 was run?
The growth was 79.7%.

How did the growth turn out when CCNC(=O)N1CCc2c(Br)c3c(c(OC)c2C1Cc1ccc(OC)cc1)OCO3 (stereo not given) was run?
Its growth is 47.3%.

COc1cc2c(c(OC)c1OC)CCC(c1cccc(C(=O)Nc3ccc(Br)cc3)c1)O2 (stereo not given) was tested. Which growth did it give?
The growth was 17%.

For OC1CSSC1Cn1cnc2c(Nc3ccc(OCc4cccc(F)c4)c(Cl)c3)ncnc21 (stereo not given), which growth is on record?
The growth was -59.2% (active).

Which growth does the source give for Cc1ccc(OCCOCCOCCOc2ccc(C)n(O)c2=S)c(=S)n1O here?
Its growth is 28.3%.

With C=CN(C(=O)N1CCN(c2cc3c(cc2F)c(=O)c(C(=O)O)cn3C2CC2)CC1)c1nc(-c2ccc(Cl)cc2)cs1 as the molecule, how does the growth read?
Its growth is 76.4%.

For C#CCOc1cccc(Nc2ncnc3cc(NC(=O)CCl)ccc23)c1, which growth is on record?
Its growth is -78.9% (active).

For Cc1nc2ccccc2c(/C=C/c2ccc(F)cc2)c1C(=O)/C=C/c1ccccc1, which growth is on record?
Its growth is 22.4%.

How did the growth turn out when COc1cc(/C=C/C(=O)N2CCN(C(=O)c3cc(OC)c(OC)c(OC)c3)CC2)ccc1OCCCOc1cc2c(cc1OC)C(=O)N1CCC[C@H]1C=N2 was run?
Its growth is 9.01% (active).

Which growth does the source give for O=C(NC1CCC(Br)CC1)C1CCCC(S(=O)(=O)NC2CCCCC2)C1 (stereo not given) here?
Its growth is 36.1% [25 µM].

How did the growth turn out when COc1cc(/C=C/c2cn[nH]c2-c2ccc(C)cc2)cc(OC)c1OC was run?
Its growth is 47.4%.

For COc1ccc(C/C(C)=C(\c2ccc(Cl)cc2)c2ccc(OCCN3CCCC3)cc2)cc1, which growth is on record?
The growth was 85.7%.

How did the growth turn out when CN(C)Cc1ccc(NC(=O)c2cncc(C#Cc3cnc(N)c4ncccc34)c2)cc1C(F)(F)F was run?
The growth was -68.6% (active).

COC(=O)c1c(C)nc(C)c2c1C(=O)C=C(NCc1ccccc1)C2=O was tested. Which growth did it give?
Its growth is 70.3%.

How did the growth turn out when N#CSc1c[nH]c2ccc(/C=C/C(=O)/C=C(O)/C=C/c3ccc4[nH]cc(SC#N)c4c3)cc12 was run?
The growth was 22.8%.

Cc1ccc(-c2nc(SCC(=O)N3CCN(c4cc5c(cc4F)c(=O)c(C(=O)O)cn5C4CC4)CC3)nc(Cl)c2C#N)cc1 was tested. Which growth did it give?
Its growth is 99.7%.

For COC(=O)/C=C1/SC(=NCc2ccccc2)N(CCc2c[nH]c3ccccc23)C1=O, which growth is on record?
The growth was 91%.

How did the growth turn out when C=C(C)[C@@H]1CC[C@]2(C(=O)N3CCN(C)CC3)CC[C@]3(C)[C@H](CC[C@@H]4[C@@](C)(CCC(=O)O)[C@H](C(=C)C)CC[C@]43C)[C@@H]12 was run?
Its growth is 91.2%.

Nc1[nH]nc2nc(-c3ccccc3)n3c4ccccc4nc3c12 was tested. Which growth did it give?
Its growth is 97.9%.

For CN1CCOCCN(C)Cc2ccc3ccc(cc3c2)CN(C)CCOCCN(C)Cc2ccc3ccc(cc3c2)C1, which growth is on record?
The growth was 70.8%.

How did the growth turn out when COc1ccc(/C=N/Nc2c3ccccc3nc3ccccc23)cc1 was run?
The growth was 93.9%.

For C=C1C(=O)O[C@H]2[C@H]1CC/C(CNC(=O)Cc1c[nH]c3ccccc13)=C\CC[C@@]1(C)O[C@@H]21, which growth is on record?
Its growth is 16.1%.

With COc1ccc2c(c1)CC[C@@H]1[C@@H]2CC[C@]2(C)c3c(cc(C#N)c4c3sc3ccccc34)C[C@@H]12 as the molecule, how does the growth read?
The growth was 107%.

With O=C(c1c[nH]c2ccccc12)c1n[nH]c(=S)n1-c1ccc([N+](=O)[O-])cc1 as the molecule, how does the growth read?
Its growth is 91.3%.
